Fluor 339 460: intrinsic fluorescence of library compounds, ex339/em460 – biochemical, MLSMR library, data from DPM-DC assay, artefact control, profiling panel; compound autofluorescence, ex339/em460 nm, NADH buffer; active compounds read high; 1 = no-compound wells, NADH background; fluorescence fold increase at 10 µM; actives 5.5% (n = 65,000);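 active means at 10 µM, mean starting fluorescence two-fold or more over control wells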;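 further: signal is the first read of a kinetic run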
A340 absorber: absorbance at 340 nm. compound absorbance at 340 nm, fold over control. fold change at 10 µM. 65,000 tested, under 10 active;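 active means at 10 µM dose, initial 340 nm absorbance at least 2 fold that of control wells; inactive means change under 2 fold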;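 further: initial absorbance extrapolated from kinetic A340 decline of NADH oxidation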
NADH enzymes: blocks coupling enzymes of NAD/NADH assays | coupled PK/LDH NADH assays, four targets | IC50, µM (doses to about 10 µM), inactives show top-dose inhibition | actives 0.02% (n = 65,000) | AID 774;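 active means single-dose screening hits from any of four coupled enzyme assays that gave an IC50 when retested across doses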;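 further: the DPM-DC format reads NADH fluorescence rather than 340 nm absorbance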
Spn PMK inh: blocks S. pneumoniae phosphomevalonate kinase; actives 0.49% (n = 65,000); purified PMK, PK/LDH-coupled NADH absorbance 340 nm; inhibition, % at 10 µM; AID 539;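 active means top-ranked compounds by inhibition in the single 10 µM screen, taking a fixed number of the strongest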;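 further: 0% = full reaction with DMSO carrier and 100% = background rate without enzyme reaction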
DPM-DC inhibit: inhibitors of Streptococcus pneumoniae diphosphomevalonate decarboxylase; purified DPM-DC, PK/LDH coupled NADH fluorescence; calls only at 10 µM; actives 0.49% (n = 65,000);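 active means the 320 compounds with the highest percent inhibition in the single-dose primary screen, excluding strongly autofluorescent ones, cut at about 32% in these data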;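 further: kinetic rate of NADH fluorescence loss reporting ADP formed by the decarboxylase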
MK inhibit: blocks S. pneumoniae mevalonate kinase; purified MK, PK/LDH-coupled NADH absorbance 340 nm; inhibition, % at 10 µM; actives 0.48% (n = 65,000); AID 555;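 active means ranked among the strongest by inhibition in the single 10 µM screen, a fixed top-ranked set picked for dose follow-up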
Starred values were filed as active, the others as inactive; i = inactive; nt = not tested or not shown; + = active, no number. Shown are actives, neighbours in structure and some others; about 6.8% of the full set was active somewhere.

SMILES | Fluor 339 460 | A340 absorber | NADH enzymes | Spn PMK inh | DPM-DC inhibit | MK inhibit
Cc1c(C(=O)OC(C)CCN(C)C)oc2ccccc12 (centres undefined) | 1.14 | 1.03 | 10.0% | 7.0 | i | 4.0
O=C(CSc1cccc2cccnc12)NCc1ccco1 | 4.87* | 1.05 | 5.0% | 9.0 | nt | 0.0
CCN1CCc2c(sc3c2c(NCc2ccco2)nc2nnnn23)C1 | 2.38* | 1.05 | 8.0% | 9.0 | i | 7.0
CN(C)C(=O)Nc1cnc2ccccc2c1 | 0.59 | 1.04 | 13.0% | 0.0 | + | 0.0
CCNc1nc(NCc2ccccc2)nc(Oc2ccc(=O)[nH]n2)n1 | 2.63* | 1.03 | 4.0% | 4.0 | i | 7.0
COc1ccccc1OCC(=O)NC1CCCCCC1 | 1.1 | 1.01 | 5.0% | 8.0 | i | 6.0
CCC12CN(C(=O)c3ccc(OC)cc3)CC(CC)(CN(C(=O)c3ccc(OC)cc3)C1)C2=O | 1.13 | 1.01 | 3.0% | 5.0 | i | nt
CCOc1ccc2cc(C#N)c(SCC(=O)N3CCC(C)CC3)nc2c1 | 2.47* | 1 | 6.0% | 9.0 | i | 12.0
COC(=O)CN1C2(C#N)CCCCC2CC2CCCCC21C#N (centres undefined) | 1.06 | 1 | 4.0% | 7.0 | i | 5.0
CC(C)Cn1c(N)c(C(=O)COC(=O)c2cc(-c3ccco3)nc3ccccc23)c(=O)n(C)c1=O | 2.14* | 1.01 | 1.0% | 0.0 | nt | 0.0
O=C(O)c1c[nH]c2ccc(S(=O)(=O)N3CCN(c4ccc(F)cc4)CC3)cc2c1=O | 1.19 | 1.02 | 2.0% | 10.0 | i | 0.0
CCOC(=O)c1c(C)n(OCc2ccccc2)c2ccc3nonc3c12 | 2.2* | 1.04 | 6.0% | 10.0 | nt | 2.0
COc1ccc(C(=O)Nc2ccc(S(=O)(=O)N3CCCCC3)cc2)cc1OC | 1.12 | 1.06 | 0.0% | 0.0 | i | 0.0
COC(=O)CSc1nc2cc(OC)ccc2cc1C#N | 2.27* | 1.09 | 7.0% | 2.0 | i | 4.0
O=C(COc1ccc2oc(-c3ccccc3)cc(=O)c2c1)NCc1ccco1 | 3.85* | 1.13 | 8.0% | 10.0 | nt | 5.0
COc1cccc(C2/C(=C(\O)c3c(C)nc4c(C)cccn34)C(=O)C(=O)N2CCCN(C)C)c1 (centres undefined) | 1.08 | 1.07 | 1.0% | 0.0 | i | 3.0
O=C(COc1ncnc2ccccc12)NCCCN1CCCC1=O | 1.76 | 1.02 | 12.0% | 13.0 | i | 0.0
CCOC(=O)c1ccc2[nH]c(C)c(CCC(C)=O)c(=O)c2c1 | 2.13* | 1.07 | 5.0% | 2.0 | nt | 8.0
O=C(c1cc2ccccc2oc1=O)N(Cc1ccc2c(c1)OCO2)Cc1ccco1 | 1.1 | 1.02 | 11.0% | 13.0 | i | 8.0
CC(C)CNC(=O)c1c(N)n(/N=C/c2ccccn2)c2nc3ccccc3nc12 | 1.08 | 1.03 | 4.0% | 2.0 | i | 7.0
Nc1c2c(nc3ccccc13)N(C1CCCCC1)CC2 | 2.32* | 1.11 | 25.0% | 0.0 | nt | 49.0*
c1coc(CNc2nc(N3CCCCC3)nc3ccccc23)c1 | 3.7* | 0.99 | 13.0% | 13.0 | nt | 13.0
O=C(O)CCC(=O)Nc1ccc(-c2nnc(-c3ccco3)o2)cc1 | 2.14* | 1.09 | 3.0% | 4.0 | nt | 2.0
CC(C)Sc1nc(-c2cccs2)nc2c1c(=O)n(C)c(=O)n2C | 1.4 | 1.1 | 9.0% | 14.0 | i | 8.0
Cc1cc(C)c2c(N)c(C(=O)Nc3nccs3)sc2n1 | 2.15* | 1.09 | 5.0% | 6.0 | nt | 4.0
SMILES | Fluor 339 460 | A340 absorber | NADH enzymes | Spn PMK inh | DPM-DC inhibit | MK inhibit
CCS(=O)(=O)N1CCC(C(=O)NCCc2ccccc2)CC1 | 1.08 | 1.01 | 8.0% | 25.0* | i | 0.0
CN(C)S(=O)(=O)c1ccc(C(=O)Nc2ccnn2C2CCCCC2)cc1 | 0.99 | 0.99 | 3.0% | 9.0 | i | 0.0
COc1ccc(NC(=O)c2oc3ccccc3c2NC(=O)c2ccco2)c(OC)c1 | 5.06* | 1.07 | 5.0% | 9.0 | nt | 0.0
Cc1nc(SCC(=O)Nn2c(-c3ccccc3)nc3ccccc3c2=O)n[nH]1 | 1.1 | 1.04 | 1.0% | 4.0 | i | 0.0
COCc1cc(C)nc2sc(C(=O)N3CCN(c4ccccc4)CC3)c(N)c12 | 1.24 | 1.08 | 7.0% | 6.0 | i | 6.0
CC(=O)Nc1cc2c(cc1C(C)=O)OCCO2 | 3.59* | 1.07 | 3.0% | 5.0 | nt | 0.0
O=C(O)c1cc(-c2ccncc2)nc2ccc(S(=O)(=O)N3CCOCC3)cc12 | 1.08 | 1.07 | 3.0% | 8.0 | i | 0.0
O=S(=O)(CC(CN1CCCC1)N1CCCC1)c1ccc2ccccc2c1 (centres undefined) | 1.05 | 1.06 | 4.0% | 7.0 | i | 5.0
CCCn1c(CNS(=O)(=O)c2ccc(C)cc2)nc2ccccc21 | 1.04 | 1.02 | 4.0% | 2.0 | i | 8.0
CCOc1ccc(OCC)c(N=c2oc3c(C)ncc(CO)c3cc2C(N)=O)c1 | 0.97 | 1.01 | 2.0% | 4.0 | i | 1.0
Cc1nc(SCC(=O)Nc2c(C)n(C)n(-c3ccccc3)c2=O)n[nH]1 | 1.02 | 1 | 5.0% | 14.0 | i | 0.0
COc1ccc(C2C=C(C)Nc3nc(SC)nn32)cc1 (centres undefined) | 5.07* | 1.03 | 8.0% | 8.0 | nt | 8.0
CSc1nc2nc(-c3ccccc3)cc(C(F)(F)F)n2n1 | 3.83* | 1.17 | 3.0% | 3.0 | nt | 2.0
CN(CC(=O)Nc1ccc2c(c1)OCCO2)S(=O)(=O)c1cccc2cccnc12 | 1.09 | 1.04 | 2.0% | 3.0 | i | 4.0
CCOC(=O)c1cc2c(=O)n3ccccc3nc2n(CC2CCCO2)c1=NC(C)=O (centres undefined) | 2.04* | 1.02 | 9.0% | 12.0 | i | 10.0
CCCCN(Cc1cc2cc(OC)ccc2[nH]c1=O)C(=O)COc1ccccc1 | 1.88 | 1.02 | 4.0% | 7.0 | i | 8.0
CCOC(=O)N1CCN(C(=O)C(NS(=O)(=O)c2cccc3nsnc23)c2ccccc2)CC1 (centres undefined) | 1.02 | 1 | 3.0% | 15.0 | i | 7.0
CCOC(=O)c1c(-c2ccc(C)s2)csc1NC(=O)c1ccco1 | 3.48* | 1.06 | 4.0% | 4.0 | i | 0.0
Cc1c(C(=O)OCC(C)(C)CN(C)C)oc2ccccc12 | 0.9 | 1 | 5.0% | 6.0 | + | 9.0
O=c1c2cc(N3CCOCC3)ccc2[nH]c(=S)n1CC1CCCO1 (centres undefined) | 3.95* | 1.06 | 19.0% | 18.0 | i | 13.0
COC(=O)c1ccc2[nH]c(C)cc(=O)c2c1 | 2.26* | 1.08 | 7.0% | 8.0 | nt | 6.0
Cc1cc(N2CCC(C)CC2)n2ncc(-c3ccccc3)c2n1 | 3.02* | 1.03 | 10.0% | 13.0 | i | 9.0
O/N=C(\Cc1cscn1)c1ccc(O)cc1O | 1.08 | 1.03 | 7.0% | 9.0 | i | 12.0
O=C(Cn1nc(C(F)(F)F)c2c1CCCC2)NCc1ccco1 | 1.08 | 1.02 | 8.0% | 10.0 | i | 13.0

High-throughput results deposited in PubChem BioAssay by SRMLSC.
